Screens as filed in PubChem.
SW480 rerep: induces DNA re-replication in SW480 colon adenocarcinoma cells; SW480 DNA re-replication, Hoechst DNA content imaging, 48 h; 340,000 tested, 1.8% active; Potency, µM (titrated, usually from 46.1 µM), for inactives: top-dose re-replication activation, actives largely listed as activators; AID 624297; further: potency means the concentration at half of the fitted maximal effect; % of control where 0% means no effect; nearly all actives have a fitted effect of over 55% in size
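Cells (250 per well) received 23 nL compound or DMSO by pin tool and were kept 48 hr at 37 C, 5% CO2. Nuclei were then stained with Hoechst for 40 min and scanned for DNA content.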
VP16 counter: counter-screen for ROR gamma inhibitors: Gal4-VP16 reporter; Potency, µM (highest dose often 53.6 µM), inactives show at the highest dose activity, negative = inhibition, most hits filed as inhibitors; 310,000 tested, 3.5% active; Drosophila S2 Gal4-VP16 UAS-luciferase, luminescence, 20 h;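 further: Gal4-VP16 expression switched on by copper sulfate through the metallothionein promoter; potency means the concentration at half of the fitted maximal effect; on the % scale 0 is the no-effect control and ±100 the full control effect; nearly all actives have a fitted effect of over 50% in size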
RORgamma inh: inhibitors of mouse ROR gamma transcriptional activity | P51450 | 310,000 tested, 5.4% active | Drosophila S2 Gal4-RORgamma UAS-luciferase reporter, 20 h | Potency, µM (top dose mostly 53.6 µM), for inactives: top-dose activity change, negative = inhibition, most hits filed as inhibitors; further: potency means the concentration at half of the fitted maximal effect; on the % scale 0 is the no-effect control and ±100 the full control effect; nearly all actives have a fitted effect of over 60% in size
Target sequence (P51450 whole entry, looked up, the tested form may be a part): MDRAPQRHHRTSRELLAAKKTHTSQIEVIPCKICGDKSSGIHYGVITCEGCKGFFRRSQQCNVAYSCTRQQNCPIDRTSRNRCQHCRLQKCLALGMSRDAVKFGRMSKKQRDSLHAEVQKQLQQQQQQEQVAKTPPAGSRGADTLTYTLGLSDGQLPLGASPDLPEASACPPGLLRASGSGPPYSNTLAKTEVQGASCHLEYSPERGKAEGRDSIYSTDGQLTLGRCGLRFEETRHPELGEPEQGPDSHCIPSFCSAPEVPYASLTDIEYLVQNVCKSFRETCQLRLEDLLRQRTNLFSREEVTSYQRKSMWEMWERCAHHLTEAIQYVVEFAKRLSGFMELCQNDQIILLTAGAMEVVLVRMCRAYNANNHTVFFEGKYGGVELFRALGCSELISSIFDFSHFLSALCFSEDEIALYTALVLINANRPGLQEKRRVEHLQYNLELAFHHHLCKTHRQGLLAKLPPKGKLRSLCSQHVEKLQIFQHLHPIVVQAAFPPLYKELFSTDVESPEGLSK
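Stably transfected Drosophila Schneider cells are the test system, with ROR gamma fused to Gal4 and luciferase under UAS control; luminescence is read after 20 hr of 700 uM copper sulfate induction at ambient temperature.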
Giardia killer: kills Giardia lamblia. Giardia lamblia trophozoite viability. activity change, % at 7.66 µM, hits read low. 340,000 tested, 0.15% active. AID 540267; in the data active means activity change below about -80%; inconclusive means between about -30% and that limit;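 further: parasites exposed to compound for two days anaerobically before the ATP read; on the % scale 0 is the no-effect control and ±100 the full control effect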
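Giardia lamblia trophozoites (100 cells/well) were incubated with compounds for 48 h at 37 deg C under anaerobic conditions. Viability was read as ATP content by one-step luminescence after 15-30 min at room temperature.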
MCF10A rerep: inducers of DNA re-replication in MCF 10A breast cells; Potency, µM (titrated, usually from 46.1 µM), for inactives: at the highest dose activity, positive = re-replication, most hits filed as activators; MCF 10A DNA re-replication, Hoechst nuclear intensity, 48 h; 350,000 tested, 2.9% active; AID 624296; further: potency means the concentration at half of the fitted maximal effect; % of control where 0% means no effect; nearly all actives have a fitted effect of over 50% in size
BCR signal inh: inhibitors of chronic active B-cell receptor signaling; Potency, µM (titrated, usually from 46.1 µM), without a hit: at the highest dose activity change, negative = inhibition, usual class: inhibitors; ABC-DLBCL IkBa-CBG/CBR reporter, luminescence ratio, 4 h; AID 493014; 340,000 tested, 0.05% active; active means well fitted inhibition curve with a large enough effect in the signal ratio, with a control signal flat, not every such curve was filed as active; inconclusive means small, poorly fitted or top-dose-only effect, or effect the other way, or a change in a side signal; the % refers to the signal ratio;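 further: potency means the concentration at half of the fitted maximal effect; plate controls were basal doxycycline-induced cells for no effect and cells given 10 µM MG132 for full effect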
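Concentration-response series (up to 46 uM) were applied to TMD8 dual-reporter cells for 4 h at 37C with doxycycline. Green/red ratio, after filter-overlap correction, defined %Activity; red signal alone was normalised to basal cells and zero luminescence.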
The depositor's hits bear a star; ? = inconclusive; . = no result shown; [ ] = another dose, or the depositor's remark. Hits are enriched below; roughly 8.3% of the tested compounds scored in any of these assays. Unless noted, the call rests on the fitted dose curve; in most records, active means well fitted curve in the direction sought with a large enough effect; inconclusive means small, poorly fitted or top-dose-only effect, or another doubt; inactive means no such curve, though single readings can be large; an effect the other way counts as inactive or inconclusive.

SMILES	SW480 rerep	VP16 counter	RORgamma inh	Giardia killer	MCF10A rerep	BCR signal inh
CCOc1ccccc1NC(=O)C(=O)CC(=O)c1cccc(OC)c1	-6%	7.9µM*	3.5µM*	8	4%	1%
O=C(Nc1ccccc1)N1CC2(CCN(C(=O)c3ccco3)CC2)C1	.	-4%	14%	.	.	.
Cc1ccc(C(=O)NN2CCOCC2)cc1[N+](=O)[O-]	-1%	-7%	-10%	-10	-25%	1%
O=C1CN(C(=O)CSc2nnnn2-c2ccc(Cl)cc2)c2ccccc2N1	-2%	-3%	3.5µM*	-20	7%	?
CCOC(=O)c1ccc(NC(=S)Nc2ccc(Cl)cn2)cc1	?	8.9µM*	2.2µM*	-15	?	?
Cc1ccc2occ(/C=N/NC(=O)c3ccc(O)cc3)c(=O)c2c1	-14%	-28%	20µM*	-3	-45%	?
COc1ccc(/C(C)=N/NC(=O)c2ccc(CSc3cccc4cccnc34)cc2)cc1OC	3%	20%	16µM*	-15	22%	-15%
COc1ccc(-c2csc3nc(C)nc(N4CCC(C)CC4)c23)cc1OC	19%	11%[10 µM]	7.1µM*	-2	?	?
COc1ccc(C(=O)N(C)C(C)c2ccon2)cc1OC1CCN(C(C)C)CC1 (stereo not drawn)	-1%	2%	-10%	-7	3%	0%
CCCCCCC(=O)N1CCC(c2nc3c(nnn3Cc3ccccc3Cl)c(=O)[nH]2)CC1	15%	16µM*	7.1µM*	22	0%	?
CC(C)CN(C(=O)C(C)N1C(=O)c2ccccc2C1=O)c1c(N)n(Cc2ccccc2)c(=O)[nH]c1=O (stereo not drawn)	-4%	.	.	-9	1%	?
S=c1[nH]nc(CSc2nc3ccccc3s2)n1Cc1ccccc1	3%	-11%	4µM*	-17	10%	13%
COc1cc(NC(=O)CC(C)S(=O)(=O)c2cc3c(cc2C)NC(=O)CO3)cc(OC)c1OC (stereo not drawn)	-9%	-3%	-6%	0	?	?
COC(=O)c1ccc2nc(NC(=O)C3CC3)sc2c1	-12%	?	8.9µM*	-5	-14%	?
CO[C@H]1COC(=O)[C@H]2CCCN2C(=O)C/C=C\[C@@H](C)[C@H](OC)COC(=O)C/C=C\[C@@H]1C	.	-11%[10 µM]	33%[10 µM]	.	.	.
CCOC(=O)Cn1nc(/C=C/c2ccccc2)ccc1=O	-2%	14µM*	-86%	-15	-2%	?
CN1/C(=C\C=C(C#N)C#N)C(C)(C)c2ccccc21	-6%	3%	-1%	20	-8%	6%
COc1ccc(-c2ccc(-c3nc4c(c(=O)[nH]c(=O)n4Cc4ccccc4)n3C)o2)c([N+](=O)[O-])c1	8%	-37%	-4%[10 µM]	-15	7%	-5%
Cn1c(=O)n(CC(=O)NCC2CCCO2)c(=O)c2c3c(sc21)CCCC3 (stereo not drawn)	?	-6%	-5%	-1	-4%	-1%
CCc1ccc(OCCCCCn2ccnc2)cc1	-1%	?	11µM*	1	?	7%
CCCCCOc1ccc(C(O)C(CN2CCOCC2)c2ccccc2)cc1 (stereo not drawn)	0%	7%	25%	-19	?	4%
CCc1c(C)nc2ncnn2c1NCCc1ccc(OC)cc1	5.6µM*	18µM*	5%	11	2.5µM*	-7%
COc1ccc(OCC(=O)N/N=C(\C)c2ccc(OC)cc2)cc1	-6%	-3%	38%	-16	-3%	0%
COc1cc(CN2CCN(C(O)(c3ccccc3)c3ccccc3)CC2)cc(OC)c1OC	?	6%	-36%	-15	?	-5%
CCOC(=O)C(=Cc1ccc(Br)cc1)C(=O)OCC	7.3µM*	?	14µM*	5	1.6µM*	?
SMILES	SW480 rerep	VP16 counter	RORgamma inh	Giardia killer	MCF10A rerep	BCR signal inh
Cn1c(CCNS(=O)(=O)c2ccccc2)nc2cc([N+](=O)[O-])ccc21	-29%	-10%	-1%	1	-4%	0%
CCc1nnc(NC(=O)c2ccc(S(=O)(=O)N(CC(C)C)CC(C)C)cc2)o1	18%	0.35µM*	0.32µM*	-12	8.9µM*	-7%
CC1(C)CC(=O)CC2(C1)NCC(c1ccccc1)c1c2[nH]c2ccccc12 (stereo not drawn)	-21%	11%	45%	4	3%	?
O=C(NCc1ccc(F)cc1)C1CCC(CNS(=O)(=O)c2cccs2)CC1 (stereo not drawn)	-10%	-15%	16%	-1	0%	-1%
Cc1cccc(C)c1N(CC(=O)N1CCCC1)S(C)(=O)=O	-5%	-7%	-30%	19	?	0%
CC(C)NC(=O)NC(=O)CSc1nnc(COc2ccccc2F)n1C(C)C1CC2CCC1C2 (stereo not drawn)	?	?	?	23	13µM*	?
COc1cccc(/C=N/Nc2nnc(C)n2N)c1O	?	3.2µM*	2.2µM*	3	21%	?
Cn1c2ccccc2c(=O)c2ccc(-c3ccc4c(c3)OCO4)cc21	?	-6%	-10%	-4	15µM*	-8%
Clc1ccccc1-c1ccc2ncnc(NCc3ccc4c(c3)OCO4)c2c1	-2%	.	.	-12	?	?
O=C1[C@H]2[C@H]3[C@H](O)[C@H](O)C/C(=N/OC[C@@H](O)COCc4ccco4)[C@@H]3CC[C@@H]2C(=O)N1c1cccc(Oc2ccccc2)c1	.	1%[10 µM]	-6%[10 µM]	.	.	.
CCOc1ccccc1N1CCN(Cc2ccco2)CC1	?	-16%	-42%	-6	-11%	?
COc1cc(/C=C2/CCc3ccccc3C2=O)cc(OC)c1OC	?	-5%	-7%	28	18µM*	?
O=c1c2cc(N3CCOCC3)ccc2[nH]c(=S)n1CCN1CCCC1	-5%	8%	8%	17	6%	?
CCc1ccccc1NC(=S)N1CCN(c2ccccc2F)CC1	-3%	?	7.1µM*	-1	1%	-19%
C=CC[C@H](CC(=O)N(CCO)Cc1ccccc1)C(=O)N[C@@H](COC(=O)[C@@H](CC=C)Cc1ccc(F)cc1)Cc1c[nH]c2ccccc12	21µM*	.	.	3	18µM*	?
O=C(NCc1ccccn1)c1ccc2ccccc2n1	1%	10µM*	3.5µM*	-5	-2%	1%
Cc1cccc(/C(N)=N/OC(=O)c2ccoc2C)c1	13%	?	?	-16	?	?
Cc1ccc(O)c(NC(=S)NC(=O)/C=C/c2ccco2)c1	16µM*	?	7.9µM*	-9	11%	?
Cc1ccc(Nc2nc(Cl)c(C=O)s2)cc1Cl	?	17%	?	4	18µM*	15%
Cc1ccc(NS(=O)(=O)c2ccc(NC(=O)C3CCCO3)cc2)cc1 (stereo not drawn)	-4%	18µM*	?	-5	-2%	?
COc1cccc(N2CCN(C(=O)c3ccc(CS(=O)c4ccccc4C)o3)CC2)c1 (stereo not drawn)	5.8µM*	-9%	-34%	7	?	?
